Source: PubChem BioAssay (National Center for Advancing Translational Sciences (NCATS))
D2 ag-1 = Beta-Arrestin HTS for Positive Allosteric Modulators of the Human D2 Dopamine Receptor: Agonists; D(2) dopamine receptor (Homo sapiens), P14416; activation, % (concentration not given with the values); 0.084% of 360,000 active; DiscoveRx PathHunter D2 beta-arrestin, luminescence, 90 min; 100% = 57 uM dopamine signal; in the data active = activation above about 40%; inconclusive = between about 15% and that limit
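Agonist mode: compounds alone added to overnight-plated D2 PathHunter cells for 90 min at 37 C, with 57 uM final dopamine (EC100) defining full response. Beta-arrestin recruitment detected by chemiluminescent reagent, read after 1 h at ambient temperature.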
D2 antagonist = HTS Assay for Allosteric Antagonists of the Human D2 Dopamine Receptor: Primary Screen for Antagonists. HEK293 TREx D2 cells, calcium flux, dopamine EC80. inhibition, % at 10 µM. 2% of 340,000 active; in the data active = inhibition above about 30%; inactive = below that, where a call was filed; also: 0% is about no effect
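Compounds are added to dye-loaded, induced HEK293 T-REx cells coupled to calcium release via D2; after a 3 min kinetic read an EC80 dopamine stimulus is given and fluorescence is recorded for 3 more min.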
D2 PAM-1 = HTS Assay for Positive Allosteric Modulators of the Human D2 Dopamine Receptor: Primary Screen for Potentiators; D(2) dopamine receptor (Homo sapiens), P14416; HEK293 T-REx D2, calcium flux, EC20 dopamine potentiation; potentiation, % at 10 µM; 0.34% of 340,000 active;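 active = potentiation over 3 SD above the plate norm, cut at about 30% in these data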; also: 0% is about no effect
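Tetracycline-induced Hek293 Trex D2 cells, force-coupled to calcium, loaded with no-wash calcium dye. Compound added with 180 s kinetic read for agonism, then EC20 dopamine and a further 180 s read for potentiation.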
D2 ag-2 = HTS Assay for Allosteric Agonists of the Human D2 Dopamine Receptor: Primary Screen for Agonists; HEK293 T-REx D2 cells, calcium flux agonist mode; activation, % at 2 µM; 0.53% of 340,000 active; AID 485358, 2010;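 active = activation over 3 SD above normal in the single-dose calcium agonist read, cut at about 30% in these data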; also: 0% is about no effect
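Calcium-flux readout, 1 cycle/sec over 180 s following compound pin transfer, in inducible HEK293 Trex D2 cells (force-coupled); dopamine controls included. Positive calcium responses during this window marked compounds as potential agonists.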
D2 PAM-2 = Beta-Arrestin HTS for Positive Allosteric Modulators of the Human D2 Dopamine Receptor: Potentiators; D(2) dopamine receptor (Homo sapiens), P14416; DiscoveRx D2 beta-arrestin cells, luminescence, 90 min; 100% = 57 uM dopamine signal; potentiation, % (concentration not given with the values); 0.23% of 360,000 active; in the data active = potentiation above about 50%; inconclusive = mostly about 30% to 49%
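PathHunter beta-arrestin assay in DiscoveRx D2 cells. Compounds were added with an EC20 of dopamine (50 nM final) for 90 min at 37 deg C. Luminescence was read 1 h after detection reagent, with 57 uM dopamine as the EC100 control.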
D3 ag = qHTS of D3 Dopamine Receptor Agonist: D3 Dopamine Receptor B-arrestin Agonist Confirmatory Assay. shares compounds with D2 ag-2. DiscoveRx D3 beta-arrestin cells, luminescence, 90 min. Potency, µM (top dose mostly 76.9 µM), inactives show top-dose activation, usual class: activators. 4% of 2,300 active;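 also: potency is read from the fitted curve at half-maximal effect; 100% = dopamine control response; nearly all actives have a fitted effect of over 70% in size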
Target sequence (P35462 whole entry, looked up): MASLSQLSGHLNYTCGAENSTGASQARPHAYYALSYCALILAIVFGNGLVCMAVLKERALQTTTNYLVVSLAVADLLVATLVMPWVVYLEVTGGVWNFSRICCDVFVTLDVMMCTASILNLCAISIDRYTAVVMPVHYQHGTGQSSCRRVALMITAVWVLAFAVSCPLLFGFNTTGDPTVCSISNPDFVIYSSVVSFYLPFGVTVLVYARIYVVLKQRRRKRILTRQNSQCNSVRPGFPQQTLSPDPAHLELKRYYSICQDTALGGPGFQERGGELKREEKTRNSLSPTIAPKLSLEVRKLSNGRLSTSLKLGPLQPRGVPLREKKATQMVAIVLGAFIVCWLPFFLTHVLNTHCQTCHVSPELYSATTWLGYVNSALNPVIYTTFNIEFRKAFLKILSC
D2 ag-3 = qHTS of D3 Dopamine Receptor Agonist: D2 Dopamine Receptor B-arrestin Agonist Counterscreen. Potency, µM (top dose mostly 76.9 µM), for inactives: at the highest dose activation, actives largely listed as activators. shares compounds with D2 ag-2. AID 720507, 2013. 5.9% of 2,300 active. DiscoveRx PathHunter D2 beta-arrestin, luminescence, 90 min; response scale: percent relative to full dopamine signal; also: potency is read from the fitted curve at half-maximal effect; % of control where 0% means no effect; nearly all actives have a fitted effect of over 70% in size
Active calls of the source: *; ? = inconclusive; . = no result given. Sampled rows, rich in hits. Any-hit rate of the full collection: about 2.4%. Unless noted, calls follow the shape of the dose curve; as a rule, active = well fitted activation curve with a large enough effect; inconclusive = small, poorly fitted or top-dose-only effect; inactive = flat fitted curve, though single readings scatter.

SMILES	D2 ag-1	D2 antagonist	D2 PAM-1	D2 ag-2	D2 PAM-2	D3 ag	D2 ag-3
CCCCN1CCNC[C@@H]1Cc1ccccc1	-5	2	-11	0	-11	.	.
COC(=O)C(N)Cc1ccc(O)c(O)c1 (stereo not drawn)	8	-4	-5	41*	26	26%	21%
OCC[C@H]1C[C@H](O)[C@@H](O)[C@@]2(OCCCc3ccccc32)O1	-3	-7	0	1	-2	0%	-4%
Cc1cc(OC(C)C(=O)N2C[C@H]3C[C@@H](C2)c2cccc(=O)n2C3)c2c(C)c(C)c(=O)oc2c1 (stereo partly drawn)	-4	-1	2	41*	-6	-7%	-5%
CC(=O)N1CCC2(CC1)C(C#N)=C(N)Oc1c2sc2nc(C)cc(C)c12	-2	-4	6	0	-15	.	.
CC(C)(C)NC(=O)C(c1ccncc1)N(Cc1cccs1)C(=O)c1csnn1 (stereo not drawn)	-1	-3	-6	1	-4	.	.
CC1CCCCN1C(=O)CN1CCC(c2nc3ccc(Cl)cc3[nH]2)CC1 (stereo not drawn)	-3	9	-6	-1	-7	.	.
CCc1ccc(S(=O)(=O)NCc2nc3cccnc3n2Cc2ccccc2Cl)cc1	.	.	11	1	.	.	.
Cc1ccc(NC(=O)COC(=O)/C=C/c2cccc(Cl)c2)cc1S(=O)(=O)N1CCOCC1	2	-13	9	-1	-3	.	.
CC(NC(=O)c1cccs1)C(c1cccs1)N1CCN(Cc2ccccc2)CC1 (stereo not drawn)	-1	-7	1	-1	-30	.	.
Cc1cccc(OCCCC(=O)NNC(=O)CCN2CCN(c3ccccc3)CC2)c1	-1	9	-24	59*	-33	?	29%
Cc1cc(C)cc(N2C(=O)CSC23C(=O)N(CC(=O)NCCc2ccccc2)c2ccccc23)c1 (stereo not drawn)	.	.	3	1	.	.	.
CCc1ccccc1NC(=O)Cn1c(=O)n(CCCCCC(=O)NCc2ccc(C)cc2)c(=O)c2sccc21	.	.	8	0	.	.	.
COCc1cc(=O)n2[nH]c(SCc3ccccc3)nc2n1	-4	5	2	-1	-20	.	.
CC12CCC(C(=O)N(CCCCN3CCN(c4ccccn4)CC3)C1=O)C2(C)C (stereo not drawn)	73*	84*	-21	73*	57*	?	0.071µM*
CCC(C)NC(=O)Cn1c(=O)ccc2cc(S(=O)(=O)N3CCCC3)ccc21 (stereo not drawn)	.	.	-5	-2	.	.	.
Cc1ccc(NC(=O)C2CCCN2S(=O)(=O)c2cccc3cccnc23)cc1 (stereo not drawn)	.	.	-13	0	.	.	.
COc1ccc(Cc2noc(CN(C)C3CC(C)(C)NC(C)(C)C3)n2)cc1OC	-6	10	6	-1	-5	.	.
CN1CCc2c(sc(/N=C/c3cc(Cl)ccc3O)c2C#N)C1	52*	83*	-36	88*	26	-11%	10%
CC(C)(C)C(=O)NCC(c1ccc2c(c1)OCO2)N1CCOCC1 (stereo not drawn)	.	.	0	2	.	.	.
Cc1ccccc1-n1c(-c2ccncc2)n[nH]c1=S	-2	17	8	2	-2	.	.
O=[N+]([O-])c1cc(Br)c2nsnc2c1N1CCOCC1	0	23	4	26	-4	-2%	1%
